For ten compounds, growth inhibition results are on record in PubChem BioAssay (NCI).

Structures are written as SMILES. This is part of a sample that, as a whole, favours compounds with a hit. Of some 79,000 tested, about 15% had one in any assay. Unmarked numbers belong to inactive results. Active and inactive are the calls of the source. No stated cut-off is given here; in the data, active means growth inhibition above about 70%; inactive means the rest.

A short description of assay [1]: NCI Yeast Anticancer Drug Screen. Data for the rad50 strain (AID 155).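 Further: 0% = growth of vehicle-only cultures of the same strain.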 The settings on record: S. cerevisiae rad50 strain growth inhibition, stronger effect = higher value. Put shortly: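 Cells are treated with compound, grown, and their growth is then scored against vehicle-only cultures of the same repair-deficient yeast strain.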
Assay [2] in a line: NCI Yeast Anticancer Drug Screen. Data for the mec2-1 strain (AID 157). The settings on record: S. cerevisiae mec2-1 strain, stronger effect = higher value. In outline: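 Test agents were screened against the mec2-1 yeast strain, with defined DNA repair or cell cycle alteration. Growth was scored as inhibition against vehicle-only controls.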
Assay [3] in a line: NCI Yeast Anticancer Drug Screen. Data for the sgs1 mgt1 strain (AID 161).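 Further: 0% = growth of cultures given vehicle only.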 Conditions: S. cerevisiae sgs1 mgt1 strain, stronger effect = higher value. Put shortly: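 Test agents were incubated with a DNA-repair-mutant yeast strain. Growth was then read and compared against vehicle-treated controls.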
Assay [4] in a line: NCI Yeast Anticancer Drug Screen. Data for the cln2 rad14 strain (AID 165).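 Further: 0% = growth equal to vehicle treated cultures.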 Conditions: S. cerevisiae cln2 rad14 strain, stronger effect = higher value. In outline: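 Growth of compound-exposed yeast (cln2 rad14 genotype) measured and expressed as inhibition relative to vehicle.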
Assay [5] can be described thus: NCI Yeast Anticancer Drug Screen. Data for the bub3 strain (AID 167). Conditions: S. cerevisiae bub3 mutant strain, stronger effect = higher value. In outline: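 Part of a panel of yeast mutants defective in DNA damage repair or cell cycle regulation. Each strain is grown with compound, and inhibition is calculated relative to solvent-treated cultures.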
Assay [6] in a line: NCI Yeast Anticancer Drug Screen. Data for the mlh1 rad18 strain (AID 175). Conditions: S. cerevisiae mlh1 rad18 strain growth inhibition, stronger effect = higher value. Put shortly: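 In this whole-cell yeast screen, a strain with altered DNA damage repair is challenged with compound, and its growth is measured against matched vehicle-treated controls.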
Setting [7] is: at 5.0 µM (retest, dose inferred, filed as 0.5).
Where [8] appears, read: at 50.0 µM (retest, dose inferred, filed as 5.0).

In the case of `Clc1ccccc1NN(Cc1ccccn1)c1ccccc1Cl`, the growth inhibition was 16% in assay [1] (setting [7]); 54% in assay [1] (setting [8]); 76.5% (active) in assay [1] (at 50.0 µM); -6% in assay [2] (setting [7]); 32% in assay [2] (setting [8]); 58.7% in assay [2] (at 50.0 µM). In addition, the growth inhibition in assay [3] (setting [7]) is 8%; in assay [3] (setting [8]), 69%; in assay [3] (at 50.0 µM), 58.9%; in assay [4] (setting [7]), -14%; in assay [4] (setting [8]), 50%; in assay [4] (at 50.0 µM) it was 57%. Besides, the growth inhibition in assay [5] (setting [7]) was 28%; in assay [5] (setting [8]), 77% (active); in assay [5] (at 50.0 µM), 88.4% (active); in assay [6] (setting [7]), 3%; in assay [6] (setting [8]), 59%; in assay [6] (at 50.0 µM) it was 71.2% (active).

Take `O=[N+]([O-])c1ccc(NS(=O)(=O)c2ccccc2)c(NS(=O)(=O)c2ccccc2)c1`: the growth inhibition was 15% in assay [1] (setting [7]); 75% (active) in assay [1] (setting [8]); 81.5% (active) in assay [1] (at 50.0 µM); 14% in assay [2] (setting [7]); 76% (active) in assay [2] (setting [8]); 73.4% (active) in assay [2] (at 50.0 µM). For the same compound, the growth inhibition in assay [3] (setting [7]) was 20%; in assay [3] (setting [8]) it was 81% (active); in assay [3] (at 50.0 µM), 83.2% (active); in assay [4] (setting [7]) it was 27%; in assay [4] (setting [8]) it was 32%; in assay [4] (at 50.0 µM) it was 82.1% (active). The growth inhibition was 6% in assay [5] (setting [7]); 43% in assay [5] (setting [8]); 80.1% (active) in assay [5] (at 50.0 µM); 11% in assay [6] (setting [7]); 90% (active) in assay [6] (setting [8]); 71.7% (active) in assay [6] (at 50.0 µM).

Regarding `N#CSCC(=O)c1ccccc1`, the growth inhibition in assay [1] (setting [7]) is 93% (active); in assay [1] (setting [8]), 98% (active); in assay [1] (at 50.0 µM) it was 98.8% (active); in assay [2] (setting [7]) it was 95% (active); in assay [2] (setting [8]), 99% (active); in assay [2] (at 50.0 µM) it was 99.2% (active). For the same compound, the growth inhibition in assay [3] (setting [7]) was 95% (active); in assay [3] (setting [8]), 98% (active); in assay [3] (at 50.0 µM), 97.5% (active); in assay [4] (setting [7]), 87% (active); in assay [4] (setting [8]), 99% (active); in assay [4] (at 50.0 µM), 97.2% (active). In addition, the growth inhibition in assay [5] (setting [7]) is 94% (active); in assay [5] (setting [8]) it was 98% (active); in assay [5] (at 50.0 µM) it was 99% (active); in assay [6] (setting [7]), 92% (active); in assay [6] (setting [8]), 98% (active); in assay [6] (at 50.0 µM) it was 98.6% (active).

For the compound `COC1OC(COC(=O)c2ccccc2)CC1F` (stereo not given), the growth inhibition in assay [1] (setting [7]) is 16%; in assay [1] (setting [8]), -26%; in assay [1] (at 50.0 µM) it was 93.5% (active); in assay [2] (setting [7]), -8%; in assay [2] (setting [8]), -22%; in assay [2] (at 50.0 µM) it was 94.8% (active). In addition, the growth inhibition is -12% in assay [3] (setting [7]); -13% in assay [3] (setting [8]); 94% (active) in assay [3] (at 50.0 µM); -24% in assay [4] (setting [7]); -2% in assay [4] (setting [8]); 91.8% (active) in assay [4] (at 50.0 µM). Moreover, the growth inhibition in assay [5] (setting [7]) was 19%; in assay [5] (setting [8]), 26%; in assay [5] (at 50.0 µM) it was 93.3% (active); in assay [6] (setting [7]), 18%; in assay [6] (setting [8]), -54%; in assay [6] (at 50.0 µM), 92.2% (active).

For the compound `O=C1c2ccccc2C(=O)c2cc(N3C(=O)C=CC3=O)ccc21`, the growth inhibition was 54% in assay [1] (setting [7]); 83% (active) in assay [1] (setting [8]); 90.7% (active) in assay [1] (at 50.0 µM); 50% in assay [2] (setting [7]); 89% (active) in assay [2] (setting [8]); 92% (active) in assay [2] (at 50.0 µM). Also, the growth inhibition in assay [3] (setting [7]) is 96% (active); in assay [3] (setting [8]) it was 98% (active); in assay [3] (at 50.0 µM), 91.5% (active); in assay [4] (setting [7]), 53%; in assay [4] (setting [8]) it was 99% (active); in assay [4] (at 50.0 µM), 91.7% (active). Also, the growth inhibition is 97% (active) in assay [5] (setting [7]); 97% (active) in assay [5] (setting [8]); 87.8% (active) in assay [5] (at 50.0 µM); 47% in assay [6] (setting [7]); 80% (active) in assay [6] (setting [8]); 91.5% (active) in assay [6] (at 50.0 µM).

As for `O=C(CCc1c[nH]c2ccccc12)c1ccccc1O`, the growth inhibition was 2% in assay [1] (setting [7]); 5% in assay [1] (setting [8]); 17.5% in assay [1] (at 50.0 µM); -1% in assay [2] (setting [7]); 14% in assay [2] (setting [8]); 22.1% in assay [2] (at 50.0 µM). Further, the growth inhibition in assay [3] (setting [7]) is 5%; in assay [3] (setting [8]) it was 16%; in assay [3] (at 50.0 µM), 59.3%; in assay [4] (setting [7]) it was -13%; in assay [4] (setting [8]), -18%; in assay [4] (at 50.0 µM), -21.4%. Besides, the growth inhibition in assay [5] (setting [7]) was 2%; in assay [5] (setting [8]), 14%; in assay [5] (at 50.0 µM), 73.8% (active); in assay [6] (setting [7]), -5%; in assay [6] (setting [8]), 12%; in assay [6] (at 50.0 µM) it was 43.4%.

For `c1ccc(C2=NC(=c3ccc(=C4N=C(c5ccccc5)C(c5ccccc5)=N4)cc3)N=C2c2ccccc2)cc1`, the growth inhibition in assay [1] (setting [7]) is 3%; in assay [1] (setting [8]), 44%; in assay [1] (at 50.0 µM), 86.6% (active); in assay [2] (setting [7]), 3%; in assay [2] (setting [8]), 17%; in assay [2] (at 50.0 µM), 65.6%. In addition, the growth inhibition in assay [3] (setting [7]) was -2%; in assay [3] (setting [8]), 48%; in assay [3] (at 50.0 µM) it was 59.9%; in assay [4] (setting [7]), 7%; in assay [4] (setting [8]), 5%; in assay [4] (at 50.0 µM) it was 29.6%. The growth inhibition in assay [5] (setting [7]) was 3%; in assay [5] (setting [8]) it was 8%; in assay [5] (at 50.0 µM), 51.3%; in assay [6] (setting [7]), 1%; in assay [6] (setting [8]), 19%; in assay [6] (at 50.0 µM), 93.7% (active).

For `CCC(=O)OC1CCC(C2CCCCC2)CC1` (stereo not given), the growth inhibition in assay [1] (setting [7]) is 3%; in assay [1] (setting [8]) it was 8%; in assay [1] (at 50.0 µM), -4.95%; in assay [2] (setting [7]), 1%; in assay [2] (setting [8]), 2%; in assay [2] (at 50.0 µM) it was -9.55%. The growth inhibition is 2% in assay [3] (setting [7]); 5% in assay [3] (setting [8]); 16.7% in assay [3] (at 50.0 µM); 5% in assay [4] (setting [7]); 7% in assay [4] (setting [8]); -21.2% in assay [4] (at 50.0 µM). Besides, the growth inhibition in assay [5] (setting [7]) is 65%; in assay [5] (setting [8]) it was 70% (active); in assay [5] (at 50.0 µM) it was 61.1%; in assay [6] (setting [7]) it was 4%; in assay [6] (setting [8]), 10%; in assay [6] (at 50.0 µM), 36.8%.

`CC(C)OC(=O)c1ccc(NC(=O)CCl)cc1`: the growth inhibition was 0% in assay [1] (setting [7]); -1% in assay [1] (setting [8]); 66.7% in assay [1] (at 50.0 µM); -1% in assay [2] (setting [7]); 5% in assay [2] (setting [8]); 59.8% in assay [2] (at 50.0 µM). Further, the growth inhibition is 3% in assay [3] (setting [7]); -8% in assay [3] (setting [8]); 79.1% (active) in assay [3] (at 50.0 µM); -1% in assay [4] (setting [7]); 5% in assay [4] (setting [8]); 31.9% in assay [4] (at 50.0 µM). In addition, the growth inhibition in assay [5] (setting [7]) was -4%; in assay [5] (setting [8]), -2%; in assay [5] (at 50.0 µM), 61%; in assay [6] (setting [7]) it was -5%; in assay [6] (setting [8]), 6%; in assay [6] (at 50.0 µM), 76.2% (active).

As for `CCCCCCCCCc1cc(O)c(O)cc1CCCCCCCCC`, the growth inhibition was -8% in assay [1] (setting [7]); 80% (active) in assay [1] (setting [8]); 22.4% in assay [1] (at 50.0 µM); -13% in assay [2] (setting [7]); 68% in assay [2] (setting [8]); 25.2% in assay [2] (at 50.0 µM). In addition, the growth inhibition in assay [3] (setting [7]) was -7%; in assay [3] (setting [8]), 42%; in assay [3] (at 50.0 µM), 42.9%; in assay [4] (setting [7]), -23%; in assay [4] (setting [8]) it was 86% (active); in assay [4] (at 50.0 µM), 54.1%. Moreover, the growth inhibition in assay [5] (setting [7]) is -12%; in assay [5] (setting [8]), 79% (active); in assay [5] (at 50.0 µM), 22.4%; in assay [6] (setting [7]), -2%; in assay [6] (setting [8]), 66%; in assay [6] (at 50.0 µM), 1.65%.
